Experimental findings from PubChem BioAssay (NCI) are described below.

Among the test systems are DU-145 prostate; K-562 leukemia; MALME-3M melanoma; MDA-MB-231 breast; SF-268 CNS; SF-295 CNS; SF-539 CNS; UACC-257 melanoma; M14 melanoma.
What all share (assay): NCI-60 one-dose screen, 48 h (100 = growth as untreated, 0 = no growth, -100 = all killed)
Details in all cases: 10 µM

This is part of a sample that, as a whole, favours compounds with a hit. Of some 83,000 tested, about 20% had one in any assay.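 Activity criterion: percent growth below 10, measured after cells in 96-well plates were exposed to a single compound concentration for 48 hours.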 A number with no mark means an inactive call. Calls of active or inactive are those of the source.

`CN1C(=O)N(C)C2SC(N/N=C/c3ccccc3)=NC21` (configuration not stated): the growth was 97.1% with DU-145 prostate; 19.2% with K-562 leukemia; 61.6% in the experiment on MALME-3M melanoma; 56.5% in the experiment with MDA-MB-231 breast; 82.9% with SF-268 CNS; 66.6% with SF-295 CNS. In addition, the growth in the experiment on SF-539 CNS was 64.5%; in the experiment on UACC-257 melanoma, 90.5%; in the experiment with M14 melanoma it was 48.4%.
In the case of `CN(C)CCNC(=O)OCCCCOc1cc(O)c2c(=O)cc(-c3ccccc3)oc2c1`, the growth was -27% (active) with DU-145 prostate; 8.72% (active) with K-562 leukemia; -96.8% (active) in the experiment with MALME-3M melanoma; -77.8% (active) in the experiment with MDA-MB-231 breast; -44.9% (active) in the experiment on SF-268 CNS; -90.5% (active) in the experiment on SF-295 CNS. The growth in the experiment with SF-539 CNS is -100% (active); with UACC-257 melanoma, -79.7% (active); with M14 melanoma, -75.1% (active).
`CC1(c2ccccc2)NC(=O)N(CC(=O)Nc2ccc(C(=O)/C=C/c3ccc(Br)cc3)cc2)C1=O` (configuration not stated): the growth with DU-145 prostate was 59.8%; in the experiment on K-562 leukemia, 14.5%; with MALME-3M melanoma, 72.9%; in the experiment with MDA-MB-231 breast, 54.3%; with SF-268 CNS it was 30.9%; in the experiment with SF-295 CNS, 37%. For the same compound, the growth in the experiment with SF-539 CNS was 39.9%; in the experiment on UACC-257 melanoma, 48.4%; in the experiment on M14 melanoma, 23.3%.
In the case of `CN(C)c1ccc(/C=C/c2nc3ccccc3c(=O)n2CC(=O)Nc2ccc(Cl)cc2)cc1`, the growth in the experiment with DU-145 prostate is 36.7%; in the experiment with K-562 leukemia it was 68.7%; in the experiment with MALME-3M melanoma, 15.5%; in the experiment on MDA-MB-231 breast, 35.1%; in the experiment on SF-268 CNS, 58.5%; with SF-295 CNS, 27.9%. The growth was -63.6% (active) with SF-539 CNS, 78.7% in the experiment on UACC-257 melanoma and 65.2% in the experiment on M14 melanoma.
On to `CC(=O)Nc1ccc(-c2cn(-c3cccc(C(=O)Nc4ccc(Cl)c(C(F)(F)F)c4)c3)nn2)cn1`, for which the growth in the experiment on DU-145 prostate is 3.54% (active); in the experiment on K-562 leukemia, 4.92% (active); in the experiment on MALME-3M melanoma, -89.6% (active); in the experiment on MDA-MB-231 breast, -87% (active); with SF-268 CNS, 6.74% (active); in the experiment with SF-295 CNS it was -64.2% (active). The growth with SF-539 CNS was -97.4% (active); with UACC-257 melanoma, -21.8% (active); in the experiment with M14 melanoma it was -49.1% (active).
For the compound `COc1ccc2[nH]cc(/C=N/Nc3cccc(Cl)n3)c2c1`, the growth was 64.4% in the experiment with DU-145 prostate; 19.9% in the experiment on K-562 leukemia; 76.3% with MALME-3M melanoma; 3.25% (active) with MDA-MB-231 breast; 32.8% with SF-268 CNS; 47.2% with SF-295 CNS. For the same compound, the growth with SF-539 CNS was 26.8%; in the experiment on UACC-257 melanoma, 84.3%; in the experiment on M14 melanoma, 49.5%.
For `COC1=C[C@@]23CCC(=O)N2CCc2cc4c(cc2[C@H]3[C@H]1OC(=O)C(C)(C)O)OCO4`, the growth in the experiment with DU-145 prostate was 108%; with K-562 leukemia, 107%; with MALME-3M melanoma it was 102%; with MDA-MB-231 breast, 94.9%; in the experiment on SF-268 CNS, 104%; in the experiment with SF-295 CNS, 95.8%. The values for the growth with SF-539 CNS, with UACC-257 melanoma and in the experiment on M14 melanoma were 93.6%, 104% and 102%, respectively.
Turning to `COc1ccc(C2NC(=S)NC(C)=C2C(=O)OC(C)C)cc1OC` (configuration not stated), the growth in the experiment with DU-145 prostate was 110%; with K-562 leukemia, 105%; in the experiment on MALME-3M melanoma, 95.7%; in the experiment with MDA-MB-231 breast, 105%; in the experiment with SF-268 CNS it was 107%; in the experiment with SF-295 CNS, 97.4%. The growth with SF-539 CNS was 103%; in the experiment on UACC-257 melanoma it was 119%; in the experiment on M14 melanoma, 105%.
Regarding `CC1(C)[C@@H](NCO)CC[C@]2(C)[C@H]3C(=O)C=C4[C@@H]5C[C@](C)(CO)CC[C@]5(C)CC[C@@]4(C)[C@]3(C)CC[C@@H]12`, the growth with DU-145 prostate was 79.4%; in the experiment on K-562 leukemia, 8.51% (active); with MALME-3M melanoma it was 49%; with MDA-MB-231 breast, 44.2%; in the experiment on SF-268 CNS, 68.8%; with SF-295 CNS, 2.19% (active). Further, the values for the growth with SF-539 CNS, with UACC-257 melanoma and with M14 melanoma were 45.4%, 33.4% and 25.5%, respectively.
Regarding `CN1C/C(=C\c2ccc(O)cc2O)c2[o+]c3cc(O)ccc3cc2C1`, the growth in the experiment on DU-145 prostate is 78.7%; with K-562 leukemia, 34.9%; in the experiment with MALME-3M melanoma it was 26.5%; with MDA-MB-231 breast it was 14.2%; with SF-268 CNS, 70%; with SF-295 CNS, 92.5%. Also, the values for the growth in the experiment on SF-539 CNS, with UACC-257 melanoma and in the experiment on M14 melanoma were -8.51% (active), 58.5% and 55.2%, respectively.
As for `COc1ccc2[nH]cc(/C=N/Nc3ccc(Br)cn3)c2c1`, the growth is 40.7% in the experiment with DU-145 prostate; 9.92% (active) in the experiment with K-562 leukemia; 63.9% with MALME-3M melanoma; 6.27% (active) in the experiment with MDA-MB-231 breast; 21% in the experiment with SF-268 CNS; 17.4% in the experiment with SF-295 CNS. For the same compound, the growth in the experiment on SF-539 CNS is 18.8%; in the experiment on UACC-257 melanoma it was 52.6%; with M14 melanoma, 8.66% (active).
As for `O=S(=O)(Nc1ncccn1)c1ccc(-n2c(-c3ccccc3)nc(-c3ccccc3)c2-c2ccccc2)cc1`, the growth in the experiment with DU-145 prostate is 101%; in the experiment on K-562 leukemia, 92.6%; in the experiment with MALME-3M melanoma, 111%; in the experiment on MDA-MB-231 breast it was 87.7%; in the experiment on SF-268 CNS, 85%; in the experiment on SF-295 CNS, 65.9%. Further, the growth in the experiment on SF-539 CNS was 83.4%; with UACC-257 melanoma, 118%; in the experiment on M14 melanoma, 102%.
`C/C(=C\c1ccc(O)cc1O)c1ccc2ccc(O)cc2[o+]1`: the growth in the experiment with DU-145 prostate is 25.8%; with K-562 leukemia, 72.7%; in the experiment with MALME-3M melanoma it was 56.8%; in the experiment with MDA-MB-231 breast it was 39.6%; in the experiment with SF-268 CNS it was 116%; with SF-295 CNS, 80.6%. Besides, the growth in the experiment on SF-539 CNS was 72.4%; with UACC-257 melanoma, 84%; in the experiment on M14 melanoma, 73.3%.
